The values below come from PubChem BioAssay (NCI).

The panel holds about 83,000 compounds, 20% with a hit somewhere; the sample as a whole holds those more often.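 48-hour exposure, single concentration, 96-well plates; percent growth endpoint where 0 means no net growth. Active: below 10.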 Values without a mark were called inactive. Active and inactive are the calls of the source.

Among the test systems are HCT-15 colon; HT29 colon; SNB-75 CNS; SNB-19 CNS; PC-3 prostate; SK-MEL-5 melanoma; UACC-62 melanoma; LOX IMVI melanoma; SK-MEL-28 melanoma.
Holding throughout (assay): NCI-60 one-dose screen, 48 h (100 = growth as untreated, 0 = no growth, -100 = all killed)
Settings in all cases: 10 µM unless noted

Consider `O=C1C2CC3C(CC2C(=O)[N]1[Sn]([c]1ccccc1)([c]1ccccc1)[c]1ccccc1)C1(Cl)C(Cl)=C(Cl)C3(Cl)C1(Cl)Cl` (stereo not drawn), for which the growth is -88% (active) in the experiment with HCT-15 colon; -87.3% (active) in the experiment with HT29 colon; -84.8% (active) in the experiment on SNB-75 CNS; -97.4% (active) in the experiment on SNB-19 CNS; -92.9% (active) in the experiment on PC-3 prostate; -93.1% (active) in the experiment on SK-MEL-5 melanoma. Also, the growth was -95.7% (active) in the experiment with UACC-62 melanoma, -66.7% (active) in the experiment with LOX IMVI melanoma and -94.2% (active) with SK-MEL-28 melanoma.

As for `COc1nc2c(cc1S(=O)(=O)c1ccccc1)CCc1c-2cnn1-c1ccccc1`, the growth in the experiment with HCT-15 colon was 59.8%; in the experiment with HT29 colon it was 54.7%; with SNB-75 CNS, 65.8%; in the experiment on SNB-19 CNS it was 89.3%; with PC-3 prostate, 50.3%; in the experiment with SK-MEL-5 melanoma, 86.6%. For the same compound, the figures for the growth in the experiment with UACC-62 melanoma, with LOX IMVI melanoma and in the experiment with SK-MEL-28 melanoma were 69.4%, 90% and 82.9%, respectively.

As for `Cc1nc2cc(Nc3nc(N4CCOCC4)nc(N4CCN(C)CC4)n3)ccc2n1Cc1ccccc1`, the growth in the experiment with HCT-15 colon was 96%; in the experiment with HT29 colon, 109%; in the experiment with SNB-75 CNS, 71.2%; with SNB-19 CNS it was 106%; with PC-3 prostate, 96.7%; in the experiment on SK-MEL-5 melanoma it was 97.5%. Besides, the growth in the experiment on UACC-62 melanoma was 102%; in the experiment with LOX IMVI melanoma, 97.2%.

Turning to `FC(F)(F)c1ccc2c(c1)n1cnnc1c1nncn21`, the growth in the experiment with HCT-15 colon was 111%; with HT29 colon, 107%; with SNB-75 CNS it was 103%; in the experiment with SNB-19 CNS, 107%; in the experiment with PC-3 prostate it was 98.3%; in the experiment with SK-MEL-5 melanoma it was 98.7%. Further, the growth in the experiment on UACC-62 melanoma was 110%; in the experiment on LOX IMVI melanoma it was 108%; with SK-MEL-28 melanoma, 115%.

Take `COc1cccc(-c2ccc3c(c2)C2CCN(Cc4ccccc4)C3C2)c1` (stereo not drawn): the growth in the experiment on HCT-15 colon is 57.8%; with HT29 colon it was 36.5%; with SNB-75 CNS, 77%; with SNB-19 CNS it was 90.4%; in the experiment with PC-3 prostate it was 66.5%; in the experiment on SK-MEL-5 melanoma it was 99.4%. Moreover, the growth in the experiment with UACC-62 melanoma is 83.6%; in the experiment on LOX IMVI melanoma it was 85.5%.

With `O=C(O)CCN1CCN(c2cccc(Cl)c2)CC1`, the growth with HCT-15 colon was 100%; with HT29 colon, 99.8%; in the experiment with SNB-75 CNS it was 84%; in the experiment with SNB-19 CNS, 103%; in the experiment on PC-3 prostate, 101%; in the experiment on SK-MEL-5 melanoma, 102%. The growth with UACC-62 melanoma is 104%; in the experiment on LOX IMVI melanoma, 110%; in the experiment with SK-MEL-28 melanoma, 108%.

On to `O/N=C/c1cccs1`, for which the growth with HCT-15 colon is 98.4%; with HT29 colon it was 107%; in the experiment on SNB-75 CNS, 94.3%; in the experiment with SNB-19 CNS, 107%; with PC-3 prostate, 101%; in the experiment with SK-MEL-5 melanoma it was 103%. Also, the figures for the growth in the experiment with UACC-62 melanoma, with LOX IMVI melanoma and in the experiment with SK-MEL-28 melanoma were 119%, 107% and 112%, respectively.

As for `CCCCCCCCCCCCSC1=CC(=O)C=CC1=O`, the growth with HCT-15 colon is 74.6%; in the experiment with HT29 colon, 94.7%; with SNB-75 CNS, 44.9%; with SNB-19 CNS, 40.4%; with PC-3 prostate, 16.8%; with SK-MEL-5 melanoma, 97.5%. Moreover, the growth in the experiment on UACC-62 melanoma was 96.4%; in the experiment on LOX IMVI melanoma, 28.1%; in the experiment on SK-MEL-28 melanoma, 110%.

As for `O=C(Nc1ccc(F)cc1)c1ccc(C(=O)Nc2ccc(F)cc2)cc1`, the growth was 89.1% in the experiment on HCT-15 colon; 97.7% in the experiment with HT29 colon; 84.1% in the experiment with SNB-75 CNS; 106% in the experiment on SNB-19 CNS; 99.6% with PC-3 prostate; 99.9% with SK-MEL-5 melanoma. The growth is 107% in the experiment with UACC-62 melanoma, 103% in the experiment with LOX IMVI melanoma and 98.6% in the experiment with SK-MEL-28 melanoma.

For `O=C(Nc1ccc(Cl)c(Cl)c1)NC(CO)(CO)CO`, the growth in the experiment on HCT-15 colon was 94.9%; with HT29 colon, 100%; with SNB-75 CNS, 79.3%; with SNB-19 CNS it was 101%; with PC-3 prostate, 86.3%; in the experiment with SK-MEL-5 melanoma, 99.3%. Besides, the growth in the experiment with UACC-62 melanoma was 113%; in the experiment on LOX IMVI melanoma, 95.2%; in the experiment with SK-MEL-28 melanoma, 107%.

For `O=C1CC2c3cc(-c4cc5ccccc5o4)ccc3CCN2C(=O)N1c1ccccc1` (stereo not drawn), the growth in the experiment with HCT-15 colon was 54.6%; in the experiment with HT29 colon, 85.7%; in the experiment on SNB-75 CNS it was 73.8%; in the experiment with SNB-19 CNS it was 89.6%; in the experiment on PC-3 prostate, 51.9%; in the experiment on SK-MEL-5 melanoma, 82.7%. Besides, the growth was 81.1% in the experiment with UACC-62 melanoma, 94.4% in the experiment on LOX IMVI melanoma and 99.8% in the experiment with SK-MEL-28 melanoma.

Take `CC(C)(C)CC(C)(C)N(CSc1ccc(Cl)cc1)CSc1ccc(Cl)cc1`: the growth with HCT-15 colon was 53.3%; with HT29 colon, 57.7%; in the experiment on SNB-75 CNS, 49.6%; in the experiment on SNB-19 CNS, 67.5%; in the experiment on PC-3 prostate, 2.25% (active); in the experiment on SK-MEL-5 melanoma it was 54.2%. Further, the figures for the growth with UACC-62 melanoma, in the experiment on LOX IMVI melanoma and in the experiment on SK-MEL-28 melanoma were 57.9%, -34.6% (active) and 76.7%, respectively.

As for `Cc1nn(-c2ccccc2)c2nc3nc4c(c(N)c3c(-c3ccc(Cl)cc3)c12)CCCC4`, the growth in the experiment with HCT-15 colon was 93.3%; with HT29 colon, 91.5%; in the experiment on SNB-75 CNS it was 101%; with SNB-19 CNS, 108%; with PC-3 prostate, 94.7%; in the experiment with SK-MEL-5 melanoma, 101%. Further, the growth in the experiment on UACC-62 melanoma is 108%; in the experiment with LOX IMVI melanoma, 94.4%; in the experiment with SK-MEL-28 melanoma, 97.2%.

Regarding `CC1(C)N=C(N)N=C(N)N1c1cccc(OCCOc2cccc([N+](=O)[O-])c2)c1`, the growth is 89.5% with HCT-15 colon; 15.4% in the experiment with HT29 colon; 51.8% in the experiment with SNB-75 CNS; 53.9% in the experiment on SNB-19 CNS; 17.8% with PC-3 prostate; 70.5% with SK-MEL-5 melanoma. The growth in the experiment on UACC-62 melanoma was 39.6%; with LOX IMVI melanoma, 20.1%; in the experiment on SK-MEL-28 melanoma, 56%.

For the compound `Brc1ccc(SCN(CSc2ccc(Br)cc2)Cc2ccccc2)cc1`, the growth in the experiment on HCT-15 colon is 78.8%; in the experiment on HT29 colon, 78.9%; in the experiment with SNB-75 CNS, 66.4%; with SNB-19 CNS, 84.2%; in the experiment with PC-3 prostate it was 26.4%; in the experiment with SK-MEL-5 melanoma, 91.2%. Further, the growth is 92% in the experiment on UACC-62 melanoma, -15.5% (active) in the experiment with LOX IMVI melanoma and 101% with SK-MEL-28 melanoma.
